Compound activity deposited in PubChem by The Scripps Research Institute Molecular Screening Center.
PAFAH2 inh – PAFAH2 enzyme inhibitors, primary screen, biochemical, fluorescence polarization, human; recombinant PAFAH2, FP-rhodamine activity probe; inhibition, % at 3.39 µM; hit rate 0.99% among 340,000; AID 492956, 2010;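 active = inhibition above the mean over all tested compounds plus 3 SD, cut at about 30% in these data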;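 also: inhibitors block probe labeling of enzyme so polarization drops; 0% = enzyme with DMSO and 100% = wells lacking PAFAH2 protein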
PAFAH1B3 inh – PAFAH1B3 enzyme inhibitors, primary screen, biochemical, fluorescence polarization, human; recombinant PAFAH1B3, FP-rhodamine probe; inhibition, % at 3.39 µM; hit rate 0.28% among 340,000;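 active = inhibition above the screen-wide average of all tested compounds plus 3 SD, cut at about 25% in these data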;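 also: 0% = enzyme with DMSO only and 100% = wells lacking PAFAH1B3 protein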
Target sequence (Q15102 whole entry, looked up): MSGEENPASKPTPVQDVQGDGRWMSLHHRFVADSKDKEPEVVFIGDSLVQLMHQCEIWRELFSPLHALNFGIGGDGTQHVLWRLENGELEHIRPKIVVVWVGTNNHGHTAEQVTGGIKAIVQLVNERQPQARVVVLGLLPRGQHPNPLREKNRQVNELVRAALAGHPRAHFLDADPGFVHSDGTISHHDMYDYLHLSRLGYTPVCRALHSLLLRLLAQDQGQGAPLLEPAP
PAFAH1B2 inh – PAFAH1B2 enzyme inhibitors, primary screen, biochemical, fluorescence polarization, human; Platelet-activating factor acetylhydrolase IB subunit alpha2 (Homo sapiens), P68402; recombinant PAFAH1B2, FP-rhodamine activity probe; inhibition, % at 3.39 µM; hit rate 1.2% among 340,000; AID 492953, 2010;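 active = inhibition above the mean of all tested compounds plus 3 SD, cut at about 24% in these data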;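 also: 0% = enzyme with DMSO and 100% = wells lacking PAFAH1B2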
Target sequence (P68402 whole entry, looked up): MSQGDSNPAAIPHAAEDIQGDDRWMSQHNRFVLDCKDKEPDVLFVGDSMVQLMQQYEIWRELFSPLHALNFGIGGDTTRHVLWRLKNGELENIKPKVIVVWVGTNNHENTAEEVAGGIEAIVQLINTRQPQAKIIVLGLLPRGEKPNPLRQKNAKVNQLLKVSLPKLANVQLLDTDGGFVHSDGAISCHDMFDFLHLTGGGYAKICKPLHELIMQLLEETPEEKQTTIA
Rin1 Abl inh – inhibitors of Rin1-Abl protein binding, primary screen, biochemical, TR-FRET. AID 588664, 2011. inhibition, % at 7.35 µM. Tyrosine-protein kinase ABL1 (Homo sapiens) + Ras and Rab interactor 1 (Homo sapiens), …. hit rate 0.4% among 360,000; in the data active = inhibition above about 5%, passing the limit was not always enough
E coli Lon inh – inhibitors of E. coli Lon protease, primary screen, biochemical, fluorescence polarization; P0A9M0; purified E. coli Lon protease; inhibition, % at 7.94 µM; hit rate 0.42% among 360,000; AID 602123, 2011; in the data active = inhibition above about 13%, passing the limit was not always enough;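 also: 0% = enzyme with probe and DMSO and 100% = no enzyme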
pPAFAH FP inh – pPAFAH enzyme inhibitors, primary screen, biochemical, fluorescence polarization, human; recombinant pPAFAH, FP-rhodamine probe fluorescence polarization; inhibition, % at 3.39 µM; hit rate 1.5% among 330,000;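 active = inhibition above the mean inhibition across the screen plus 3 SD, cut at about 25% in these data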;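 also: inhibitors block binding of the rhodamine activity-based probe so polarization drops; 0% = enzyme with DMSO and 100% = wells lacking pPAFAH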
pPAFAH FP conf – pPAFAH (PLA2G7) enzyme inhibitors, confirmation, biochemical, fluorescence polarization, human | shares compounds with pPAFAH FP inh | recombinant pPAFAH, FP-Rh probe fluorescence polarization | inhibition, % at 3.39 µM | hit rate 72% among 2,300 | AID 463230, 2010;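 active = mean inhibition of the triplicate above the hit cutoff set for the earlier primary screen, cut at about 25% in these data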;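 also: 0% = enzyme with DMSO and 100% = wells lacking pPAFAH enzyme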
Active calls of the source: *; x = no result shown. Sampled rows, rich in hits. Any-hit rate of the full collection: about 3.1%.

SMILES	PAFAH2 inh	PAFAH1B3 inh	PAFAH1B2 inh	Rin1 Abl inh	E coli Lon inh	pPAFAH FP inh	pPAFAH FP conf
O=C1/C(=C/c2ccco2)SC(=S)N1C1CCS(=O)(=O)C1 (stereo unspecified)	4	9	-4	-3	4	57*	0
CCOC(=O)c1c(C)[nH]c(C)c1S(=O)(=O)N(C)CC(=O)Nc1ccccc1	2	4	1	1	-5	38*	4
CCNc1ccc(Br)cc(C(=O)/C=C/c2ccc(Cl)cc2Cl)c1=O	33*	16	3	2	-72	66*	34*
OCCN1CCN(CCCN2c3ccccc3Sc3ccc(C(F)(F)F)cc32)CC1	-3	13	6	-1	2	40*	38*
O=C(Nc1ccc(O)cc1)c1cc2n(n1)C(C(F)(F)F)CC(c1ccco1)N2 (stereo unspecified)	-7	-4	-4	-1	-9	8	x
O=S(=O)(c1cccs1)N1CN(Cc2ccco2)c2nc3ccccc3nc21	2	3	5	-4	10	46*	16
CC(C)(C)c1ccc(-n2ncc3c2CCCC3NC(=O)CCN2CCCO2)cc1 (stereo unspecified)	5	4	5	4	-5	37*	18
c1coc(-c2nc3ccccc3nc2-c2ccco2)c1	40*	26*	23	0	7	44*	11
O=C(Nc1nc(-c2cccs2)cs1)c1ccc([N+](=O)[O-])o1	25	16	12	0	-5	5	x
C#CCNc1cc(C)nc2ncnn12	8	-6	-1	1	4	51*	2
O=C(CSc1ccccn1)N/N=C/c1c[nH]c2ccccc12	8	5	-4	0	-3	2	x
CCC(=O)NC(c1ccco1)c1cc(Cl)c2cccnc2c1O (stereo unspecified)	13	9	-3	7	-6	24	x
Cc1ccc(NC(=O)CCN2C(=O)NC3(CCCC3)C2=O)cc1	1	1	-5	6	-4	x	x
O=C(NCc1ccccc1)c1nnc(CS(=O)(=O)c2ccccc2)o1	7	-1	5	0	-8	63*	-2
Cc1nc(NC(=O)c2ccccc2)sc1-c1csc(Nc2cccc(F)c2)n1	x	x	x	x	x	12	x
Cc1cccc(NC(=O)C(C)SCc2nc3sc4c(c3c(=O)[nH]2)CCCC4)n1 (stereo unspecified)	1	5	3	-1	-32	1	x
O=C(NCc1ccc2c(c1)OCO2)c1cc(=O)[nH]c2ccccc12	2	12	1	-4	1	2	x
O=C(O)c1ccc(N=Nc2c(O)ccc3ncccc23)cc1	6	33*	14	10	22	39*	56*
O=S(=O)(c1ccc2oc(=S)[nH]c2c1)N1CCCCC1	-1	-5	6	-5	-9	6	x
CCCCOc1cc(NCc2ccccc2)c2ncn(C(C)C)c2c1	12	12	7	2	-16	36*	39*
O=C(CCc1ccccc1)NNC(=S)NC(=O)c1ccccc1	4	9	11	5	5	41*	-8
O=C(N/N=C/c1ccc(O)c(O)c1)NC12CC3CC(CC(C3)C1)C2	18	1	16	2	-1	16	x
O=C1c2ccccc2[C@@H]2C[C@@H](O)[C@H](Nc3cccc(Cl)n3)CCN12	69*	9	2	1	-8	36*	23
N#Cc1ccccc1OCC(=O)Nc1ccc2c(c1)OCO2	x	x	x	-2	0	x	x
NC(=O)COC(=O)c1ccc2c(c1)S(=O)(=O)c1ccccc1C2=O	-10	-1	-2	-1	-3	2	x
SMILES	PAFAH2 inh	PAFAH1B3 inh	PAFAH1B2 inh	Rin1 Abl inh	E coli Lon inh	pPAFAH FP inh	pPAFAH FP conf
CC(=O)Nc1c(Br)cc2c(c1Br)Cc1cc([N+](=O)[O-])ccc1-2	5	4	6	2	-2	x	x
O=C1c2ccc(-c3ccc(F)cc3OCc3ccccc3)cc2S(=O)(=O)c2cccc(C(=O)N3CCN(c4ncc(Br)cn4)CC3)c21	-6	-8	-4	2	-9	43*	32*
C=C1C(=O)[C@]23C[C@H]1CCC2[C@]1(C)C(=O)CC[C@@](C)(C(=O)O)C1C[C@@H]3O (stereo partly specified)	x	x	x	5	4	x	x
CCN(C[C@H]1N[C@@](C)(C(=O)OC)[C@H]2C(=O)N(C)C(=O)[C@@H]12)C(=O)c1ccc(C(C)(C)C)cc1	10	4	3	0	-5	4	x
COc1ccc(C)cc1NC(=O)COC(=O)CCC(=O)c1cccs1	2	5	6	1	-6	12	x
Cc1nn(-c2ccccc2)c2sc(-c3n[nH]c(=S)o3)cc12	19	9	4	-3	-19	52*	69*
Nc1c(S(=O)(=O)O)cc(NC(=O)c2ccccc2)c2c1C(=O)c1ccccc1C2=O	54*	49*	34*	-4	16	84*	90*
CCCCn1c(SCC(=O)N(CC)C2CCS(=O)(=O)C2)nc2cc(S(N)(=O)=O)ccc21 (stereo unspecified)	-2	3	6	2	6	2	x
COC(=O)c1ccc(OC(=O)/C=C/c2ccco2)cc1	26	6	6	-1	-4	5	x
CN(CC(=O)Nc1ccc(Cl)cc1)C1CCCCC1	-4	6	8	0	-12	-1	x
Cc1ccc(CN2C(=O)CSC2c2ccc(F)cc2)cc1 (stereo unspecified)	8	9	26*	1	6	1	x
CNc1ccc(Br)cc(C(=O)/C=C/c2cc(OC)ccc2OC)c1=O	27	18	1	3	-19	38*	24
Cc1ccccc1NC(=O)Cc1nnc(SCC(=O)NC2=NCCS2)n1C	2	2	0	1	0	4	x
CCN(C(=O)COC(=O)c1ccccc1Cc1ccccc1)C1CCS(=O)(=O)C1 (stereo unspecified)	0	10	5	5	-2	0	x
COc1cc(S(=O)(=O)Nc2ccc3nc(C)sc3c2)ccc1NC(C)=O	4	5	5	4	-31	6	x
CCOCCCNC(=O)c1ccc(N2CC3CC(C2)c2cccc(=O)n2C3)c(NC(=O)Nc2cccc(OC)c2)c1 (stereo unspecified)	16	4	-1	0	7	66*	66*
